Here are results for 5 molecules from PubChem BioAssay.

Assay [1] in a line: rapamycin-like changes in RPL19A-GFP expression – cell-based, S. cerevisiae, multiplex flow cytometry, primary screen (AID 1862; in the data active = percent of DMSO control GFP below about 86%;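 note: lower values mimic rapamycin by blocking the RPL19A rise seen in DMSO cells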). Particulars: S. cerevisiae RPL19A-GFP strain, flow cytometry fluorescence, 3 h; at 10 µM; stronger effect = lower value. A general note: In flow cytometry, cells or beads pass a laser one at a time.
Assay [2] can be described thus: TOR pathway GLN3 branch reporter MEP2-GFP changes – S. cerevisiae, multiplex flow cytometry, primary screen (AID 1867;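 active = GFP response, as percent of the DMSO control, above the screen-wide mean plus 3 SD, about 139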;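 note: median GFP channel fluorescence of barcode-gated MEP2-GFP cells measured by flow cytometry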). Particulars: S. cerevisiae MEP2-GFP strain, 3 h, at 10 µM, stronger effect = higher value, 100% means same as DMSO wells.
The nature of assay [3]: TOR pathway RTG branch CIT2 reporter changes – S. cerevisiae, GFP fusion, multiplex flow cytometry, primary screen (AID 1870;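 active = percent response above a set limit, the screen-wide mean plus 3 SD, cut at about 130% in these data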;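 note: barcoded CIT2-GFP strain pooled with four other GFP strains with rapamycin as positive control; median GFP fluorescence per well over plate mean of DMSO wells so 100% = DMSO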). The following applies: S. cerevisiae CIT2-GFP expression, 3 h, at 10 µM, stronger effect = higher value.
Assay [4] in a line: TOR pathway LAP4-GFP level changes – S. cerevisiae, multiplex flow cytometry, primary screen (AID 1873;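 active = GFP signal, as percent of the solvent control, above the screen mean plus 3 SD, about 149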). The following applies: S. cerevisiae LAP4-GFP expression, 3 h, at 10 µM, stronger effect = higher value.
Assay [5] in a line: yeast AGP1-GFP level changes, GLN3 branch – cell-based, multiplex flow cytometry, S. cerevisiae, primary screen (AID 1887;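 active = GFP signal above the screen-wide mean plus 3 SD, that is over about 124.5% of the solvent control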;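 note: AGP1-GFP fusion strain of S. cerevisiae within a five-strain barcoded multiplex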). Particulars: 3 h, at 10 µM, stronger effect = higher value.
The nature of assay [6]: reduced mouse 2C T cell binding to pMHC/ICAM-1 vesicles – MLPCN validation set, flow cytometry, LFA-1/ICAM-1 modulator project, pilot screen (AID 2523;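 active = response below a set limit, under 55% cells CD8-positive and vesicle-bound, and CD8 cells' 90th-percentile brightness under 279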;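 for vesicle binding response: mean PE anti-B7-1 fluorescence of CD8+ cells relative to row control; 100% = QL9-loaded vesicles with DMSO vehicle in the same plate row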). Particulars: 2C mouse CD8+ T cells, at 7 µM, stronger effect = lower value; double positive events: measured here: CD8+/vesicle+ event percentage.
Assay [7] addresses Integrin beta-1 (Homo sapiens) + Integrin alpha-4 (Homo sapiens) (UniProt P13612+P05556). The assay is described as follows: alpha4beta1 integrin LIBS antibody binding reduction – U937 cells, HUTS-21 mAb, flow cytometry, validation set, VLA-4 allosteric modulator project, pilot screen (AID 2674).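 Note: antibody binding induced by the VLA-4 ligand LDV present at three times its Kd; 0% = LDV ligand with antibody and no compound and 100% = antibody without LDV.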 The following applies: HUTS-21 LIBS mAb binding, at 6.7 µM, stronger effect = higher value, binding induced by LDV ligand.

Assay [8] can be described thus: calorie-restriction mimetic ROS inhibitors, yeast – validation compound set, pilot screen (AID 2706;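 active = superoxide response below 65% of plate, a cut near 3 SD across the whole screen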;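 note: yeast exposed to compound for one week at 30 degrees C before staining; 100% = mean of all compound wells on the same plate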). Particulars: S. cerevisiae aging, superoxide DHE fluorescence; at 10 µM, stronger effect = lower value.
The target in assay [9] is Beta-adrenergic receptor kinase 1 (Homo sapiens) (UniProt P25098). Put plainly: GRK2 binders displacing RNA aptamer, biochemical, validation, human GRK2, bead flow cytometry (AID 488806;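 active = aptamer binding inhibition above 30%, about 3 SD of noise from non-fluorescent compounds; inactive = inhibition at or below 30%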). The following applies: bead-bound GRK2, FAM-aptamer displacement, at 10 µM, stronger effect = higher value.
For assay [10], the target named is AP-2 complex subunit beta (Homo sapiens) (UniProt P63010). The assay is described as follows: beta-arrestin/AP2 interaction blockers – biochemical, validation set, GST-AP2 beads, flow cytometry, pilot screen (AID 504541;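 active = inhibition above 54%, about 3 SD of non-fluorescent compounds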;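 note: AP2 carries R879A mutation and is captured from E. coli lysate; bead-bound FITC arrestin peptide fluorescence measuring arrestin peptide binding to AP2; 0% = DMSO wells and 100% = excess unlabeled arrestin peptide control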). The following applies: FITC arrestin peptide, at 10 µM, stronger effect = higher value, AP2 beta2 appendage fragment, R879A mutant.
Assay [11] is described as follows: cytosolic pH regulators acting via V-ATPase – S. cerevisiae, pHLuorin, HTS validation (AID 504600; in the data active = response above about 15%;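 note: plate controls were DMSO for no effect and reference compound for full effect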). Particulars: V-ATPase proton transport, at 10 µM, stronger effect = higher value.
The test system of assay [12] is anti-desmoglein-3 scFv antibody binding to human DSG3. The assay is described as follows: blockers of pathogenic pemphigus antibody–desmoglein-3 binding – biochemical, validation compound set, bead-based, flow cytometry, pilot screen (AID 588368;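 active = binding below the plate cutoff, the plate median minus 3 SD, with a reading above zero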;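 note: signal is the median channel fluorescence of bead-bound GFP antibody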). The following applies: Protein G beads, DSG3-Fc, scFv-GFP binding, at 10 µM, stronger effect = lower value.
Assay [13] in a line: Nile Red efflux blockade in pump-expressing yeast – validation compound set, multiplex, phenotypic, pilot screen (AID 588506;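 active = efflux inhibition above 0.42, the validation set average plus 4 SD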;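 note: Nile Red retained in cells so higher fluorescence means more efflux inhibition; 0 = negative control wells and 1 = enniatin B 25 µM full block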). Particulars: S. cerevisiae pump-expressing triplex, Nile Red efflux flow cytometry; at 10 µM; stronger effect = higher value; the pumps come from Candida albicans.
Assay [14] has as its target ATP-binding cassette sub-family B member 6 (Homo sapiens) (UniProt Q9NP58). Put plainly: blockers of ABCB6-driven porphyrin uptake – K562-ABCB6 cells, flow cytometry, validation set, pilot screen (AID 588550;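 active = inhibition above the screen-wide mean plus 3 SD, about 51%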;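 note: 0% = DMSO wells and 100% = benzethonium chloride 70 µM positive control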). The following applies: K562-ABCB6 porphyrin accumulation, 1 h, at 10 µM, stronger effect = higher value.
A short description of assay [15]: AML differentiation inducers, ER-HoxA9 marrow cells – cell-based, GFP/MAC1 double positive, flow cytometry, validation set, primary screen (AID 588685;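 active = differentiation response of at least 50%, scaled between solvent and reference control, from cells with both markers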;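 note: compound exposure lasts four days before antibody staining and flow analysis; 0% = DMSO wells and 100% = 5 µM fulvestrant positive control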). The following applies: stronger effect = higher value, normalized: vehicle 0, fulvestrant 100.
The target in assay [16] is Beta-2 adrenergic receptor (Homo sapiens) (UniProt P07550). Put plainly: agonist-induced loss of surface beta2AR – cell-based, FAP fluorogen, flow cytometry, validation set, pilot screen (AID 504459;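 active = percent response above 42, roughly 3 SD of non-fluorescent test compounds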;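 note: agonist-driven loss of surface beta2AR via internalization measured by FAP dye flow cytometry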). The following applies: Am2.2-beta2AR cells, at 10 µM, stronger effect = higher value.

Results filed as inconclusive are left out. Active and inactive are the calls of the source.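 Rule for the calls, unless noted: active = inhibition above 50%, about 3 SD of the validation set; inactive = the rest.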

Sequence of AP-2 complex subunit beta (Homo sapiens) (P63010 whole entry, looked up, the tested form may be a part, one chain of several): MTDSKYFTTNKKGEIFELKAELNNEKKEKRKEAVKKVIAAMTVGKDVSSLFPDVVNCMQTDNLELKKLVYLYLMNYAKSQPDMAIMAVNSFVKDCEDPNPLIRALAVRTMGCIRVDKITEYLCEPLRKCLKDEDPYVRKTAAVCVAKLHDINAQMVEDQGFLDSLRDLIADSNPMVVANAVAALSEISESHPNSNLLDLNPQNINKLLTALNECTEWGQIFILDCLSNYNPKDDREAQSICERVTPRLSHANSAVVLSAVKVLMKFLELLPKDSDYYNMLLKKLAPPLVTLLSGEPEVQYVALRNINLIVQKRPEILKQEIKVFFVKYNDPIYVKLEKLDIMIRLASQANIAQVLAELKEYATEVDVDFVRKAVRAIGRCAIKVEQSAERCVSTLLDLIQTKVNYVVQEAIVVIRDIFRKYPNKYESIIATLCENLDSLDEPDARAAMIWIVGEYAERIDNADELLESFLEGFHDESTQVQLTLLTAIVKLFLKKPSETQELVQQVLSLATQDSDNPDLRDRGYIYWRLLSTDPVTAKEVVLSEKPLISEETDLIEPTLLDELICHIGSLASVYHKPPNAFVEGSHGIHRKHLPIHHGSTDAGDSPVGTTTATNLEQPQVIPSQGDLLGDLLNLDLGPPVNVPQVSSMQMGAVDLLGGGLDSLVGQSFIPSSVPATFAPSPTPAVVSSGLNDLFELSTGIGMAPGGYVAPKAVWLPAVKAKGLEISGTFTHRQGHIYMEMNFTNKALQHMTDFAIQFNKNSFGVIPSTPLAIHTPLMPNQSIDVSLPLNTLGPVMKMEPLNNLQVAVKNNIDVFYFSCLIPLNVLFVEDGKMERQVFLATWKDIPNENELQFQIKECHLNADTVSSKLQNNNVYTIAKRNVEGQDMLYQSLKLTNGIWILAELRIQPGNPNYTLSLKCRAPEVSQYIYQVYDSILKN
Sequence of Beta-adrenergic receptor kinase 1 (Homo sapiens) (P25098 whole entry, looked up): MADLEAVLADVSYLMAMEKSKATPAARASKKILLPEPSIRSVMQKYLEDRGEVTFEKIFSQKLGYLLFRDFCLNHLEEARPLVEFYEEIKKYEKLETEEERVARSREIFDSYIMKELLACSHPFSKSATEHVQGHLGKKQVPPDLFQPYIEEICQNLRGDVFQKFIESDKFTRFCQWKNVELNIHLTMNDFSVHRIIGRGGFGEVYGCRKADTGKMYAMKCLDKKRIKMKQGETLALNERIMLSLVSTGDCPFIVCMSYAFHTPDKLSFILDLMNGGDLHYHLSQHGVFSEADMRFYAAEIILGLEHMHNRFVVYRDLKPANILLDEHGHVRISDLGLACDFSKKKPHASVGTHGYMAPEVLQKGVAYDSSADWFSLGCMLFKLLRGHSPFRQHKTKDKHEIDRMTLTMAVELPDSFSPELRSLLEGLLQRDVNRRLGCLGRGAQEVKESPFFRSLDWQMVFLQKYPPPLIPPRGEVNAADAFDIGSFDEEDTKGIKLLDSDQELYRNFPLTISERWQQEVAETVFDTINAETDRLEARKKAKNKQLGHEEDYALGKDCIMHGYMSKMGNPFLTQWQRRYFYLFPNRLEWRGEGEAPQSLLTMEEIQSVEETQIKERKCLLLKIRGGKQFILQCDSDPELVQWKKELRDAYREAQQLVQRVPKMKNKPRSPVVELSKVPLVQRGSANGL
Sequence of ATP-binding cassette sub-family B member 6 (Homo sapiens) (Q9NP58 whole entry, looked up): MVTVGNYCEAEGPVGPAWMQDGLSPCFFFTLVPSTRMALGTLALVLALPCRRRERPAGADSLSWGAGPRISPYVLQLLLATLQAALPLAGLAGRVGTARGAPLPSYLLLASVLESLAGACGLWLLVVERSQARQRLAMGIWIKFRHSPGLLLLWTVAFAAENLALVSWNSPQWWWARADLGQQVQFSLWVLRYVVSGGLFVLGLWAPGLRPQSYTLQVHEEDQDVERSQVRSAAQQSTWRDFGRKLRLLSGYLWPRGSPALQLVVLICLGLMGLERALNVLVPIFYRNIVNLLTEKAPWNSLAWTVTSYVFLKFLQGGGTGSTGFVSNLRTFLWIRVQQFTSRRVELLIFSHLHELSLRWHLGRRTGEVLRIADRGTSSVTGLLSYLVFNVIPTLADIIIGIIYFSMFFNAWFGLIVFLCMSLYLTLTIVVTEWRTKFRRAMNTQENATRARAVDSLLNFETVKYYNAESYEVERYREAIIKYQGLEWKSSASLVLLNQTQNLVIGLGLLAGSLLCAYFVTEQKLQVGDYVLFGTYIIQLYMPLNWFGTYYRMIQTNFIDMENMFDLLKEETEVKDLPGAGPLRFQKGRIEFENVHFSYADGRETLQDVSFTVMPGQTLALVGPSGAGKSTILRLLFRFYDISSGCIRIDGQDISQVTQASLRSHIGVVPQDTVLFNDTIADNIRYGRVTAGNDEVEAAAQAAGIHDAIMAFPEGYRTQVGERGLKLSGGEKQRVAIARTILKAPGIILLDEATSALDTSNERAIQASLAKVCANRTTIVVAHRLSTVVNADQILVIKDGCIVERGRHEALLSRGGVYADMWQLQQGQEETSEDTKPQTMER
Sequence of Integrin beta-1 (Homo sapiens) + Integrin alpha-4 (Homo sapiens) (P05556 whole entry, looked up): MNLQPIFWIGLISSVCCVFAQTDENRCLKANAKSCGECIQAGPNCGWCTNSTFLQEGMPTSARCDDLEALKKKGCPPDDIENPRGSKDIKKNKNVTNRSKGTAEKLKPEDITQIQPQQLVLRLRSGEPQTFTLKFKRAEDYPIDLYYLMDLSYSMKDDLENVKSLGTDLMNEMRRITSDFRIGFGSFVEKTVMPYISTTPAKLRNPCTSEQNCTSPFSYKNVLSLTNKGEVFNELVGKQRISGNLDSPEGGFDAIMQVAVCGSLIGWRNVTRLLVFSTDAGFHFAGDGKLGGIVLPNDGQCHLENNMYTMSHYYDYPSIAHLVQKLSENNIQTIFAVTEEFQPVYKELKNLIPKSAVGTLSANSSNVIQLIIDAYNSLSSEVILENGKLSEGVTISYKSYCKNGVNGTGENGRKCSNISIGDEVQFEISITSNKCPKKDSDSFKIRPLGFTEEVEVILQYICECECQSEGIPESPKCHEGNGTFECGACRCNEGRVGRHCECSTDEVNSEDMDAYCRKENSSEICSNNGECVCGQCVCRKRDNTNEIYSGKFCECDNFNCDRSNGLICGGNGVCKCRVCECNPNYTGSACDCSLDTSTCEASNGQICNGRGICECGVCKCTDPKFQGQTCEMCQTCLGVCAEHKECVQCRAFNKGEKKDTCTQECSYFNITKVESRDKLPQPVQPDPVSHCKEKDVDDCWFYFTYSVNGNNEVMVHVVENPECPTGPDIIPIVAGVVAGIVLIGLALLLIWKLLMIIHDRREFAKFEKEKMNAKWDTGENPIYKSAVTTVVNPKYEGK
Sequence of Integrin beta-1 (Homo sapiens) + Integrin alpha-4 (Homo sapiens) (P13612 whole entry, looked up): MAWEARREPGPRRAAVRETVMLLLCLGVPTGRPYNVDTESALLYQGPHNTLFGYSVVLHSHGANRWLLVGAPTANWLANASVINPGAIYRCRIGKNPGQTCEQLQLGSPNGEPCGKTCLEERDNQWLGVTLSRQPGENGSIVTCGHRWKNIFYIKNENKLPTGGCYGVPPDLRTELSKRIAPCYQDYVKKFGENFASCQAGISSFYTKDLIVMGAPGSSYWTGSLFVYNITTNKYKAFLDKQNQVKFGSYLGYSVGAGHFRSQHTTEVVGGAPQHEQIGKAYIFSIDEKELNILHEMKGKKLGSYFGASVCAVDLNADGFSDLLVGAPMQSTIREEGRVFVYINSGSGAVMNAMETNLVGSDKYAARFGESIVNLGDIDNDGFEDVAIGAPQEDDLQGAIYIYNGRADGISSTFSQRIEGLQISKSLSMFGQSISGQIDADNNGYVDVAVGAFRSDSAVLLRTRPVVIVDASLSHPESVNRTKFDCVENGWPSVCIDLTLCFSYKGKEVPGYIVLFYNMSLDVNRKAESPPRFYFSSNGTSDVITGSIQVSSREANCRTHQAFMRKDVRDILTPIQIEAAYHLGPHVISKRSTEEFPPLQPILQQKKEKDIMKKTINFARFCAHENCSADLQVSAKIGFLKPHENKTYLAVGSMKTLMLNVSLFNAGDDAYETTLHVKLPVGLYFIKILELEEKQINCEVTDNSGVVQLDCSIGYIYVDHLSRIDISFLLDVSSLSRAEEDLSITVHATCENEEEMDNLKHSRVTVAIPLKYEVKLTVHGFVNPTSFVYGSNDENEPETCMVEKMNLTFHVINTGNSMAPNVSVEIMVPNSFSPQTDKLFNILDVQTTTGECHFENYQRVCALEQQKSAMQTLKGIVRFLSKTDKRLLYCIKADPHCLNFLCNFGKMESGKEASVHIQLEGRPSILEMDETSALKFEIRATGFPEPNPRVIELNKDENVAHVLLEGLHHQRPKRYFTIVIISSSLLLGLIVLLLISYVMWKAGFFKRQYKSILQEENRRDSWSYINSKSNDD
Sequence of Beta-2 adrenergic receptor (Homo sapiens) (P07550 whole entry, looked up): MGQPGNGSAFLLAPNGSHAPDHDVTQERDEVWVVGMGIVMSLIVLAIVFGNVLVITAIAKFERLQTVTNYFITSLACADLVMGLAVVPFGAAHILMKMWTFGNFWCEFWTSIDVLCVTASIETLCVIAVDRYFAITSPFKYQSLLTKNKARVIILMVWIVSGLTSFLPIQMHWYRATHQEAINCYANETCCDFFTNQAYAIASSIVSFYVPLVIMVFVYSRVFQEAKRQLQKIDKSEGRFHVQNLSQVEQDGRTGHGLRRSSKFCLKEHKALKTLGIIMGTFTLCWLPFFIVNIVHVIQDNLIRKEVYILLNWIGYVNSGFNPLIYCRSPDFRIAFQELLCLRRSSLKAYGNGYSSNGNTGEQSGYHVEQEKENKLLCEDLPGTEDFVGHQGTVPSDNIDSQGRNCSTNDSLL

For orientation: inhibition means the drop in the measured response relative to a control, in per cent. As for `CC(C)[N+]1(C)[C@@H]2CC[C@H]1CC(OC(=O)C(CO)c1ccccc1)C2` (some centres undefined), the percent of DMSO control GFP in assay [1] is 101% (inactive). Moreover, the values for the GFP response vs DMSO in [2] and in assay [4] were 95.9% (inactive) and 101% (inactive), respectively. The percent response of DMSO control in [3] is 102% (inactive). Moreover, in assay [5], the GFP response, % of DMSO is 104% (inactive). This molecule also showed a double positive events in [6] of 53.4%. Also, in [6], the vesicle binding response is 158% (inactive). In addition, the inhibition was 27.7% (inactive) in assay [7], 7.81% (inactive) in [10] and 11% (inactive) in [14]. Moreover, in assay [8], the superoxide response (% of plate) was 94.6% (inactive). Besides, in assay [9], the aptamer binding inhibition is -2% (inactive). Besides, the response in assay [11] was 2.53% (inactive). Besides, the binding (% of control) in [12] was 102% (inactive). In [13], the efflux inhibition (fraction of control) is -0.12 (inactive). Further, the differentiation response in [15] is -9.89% (inactive).
As to `CCc1cc2c(=O)c(-c3nc4ccccc4n3C)coc2c(CN2CCN(C)CC2)c1O`, the percent of DMSO control GFP in assay [1] was 107% (inactive). For the same molecule, the figures for the GFP response vs DMSO in assay [2] and in assay [4] were 107% (inactive) and 101% (inactive), respectively. Moreover, the percent response of DMSO control in [3] was 110% (inactive). In addition, in assay [5], the GFP response, % of DMSO was 100% (inactive). In assay [6], this molecule returned a double positive events of 49.7%. Further, the vesicle binding response in assay [6] was 149% (inactive). Besides, the inhibition is 17.5% (inactive) in assay [7], 2.16% (inactive) in [10] and 7% (inactive) in assay [14]. In [8], the superoxide response (% of plate) is 105% (inactive). Besides, the aptamer binding inhibition in assay [9] is 2% (inactive). Also, the response in [11] is 4.87% (inactive). Further, the binding (% of control) in assay [12] is 102% (inactive). Besides, the efflux inhibition (fraction of control) in assay [13] was -0.54 (inactive). The differentiation response in assay [15] was -0.2% (inactive).
For `Cn1c(=O)[nH]c(=O)c2c1ncn2CCN1CCOCC1`, the percent of DMSO control GFP in assay [1] is 103% (inactive). The GFP response vs DMSO in assay [2] was 98.3% (inactive); in assay [4], 82.2% (inactive). Moreover, the percent response of DMSO control in [3] was 96.6% (inactive). For the same molecule, the GFP response, % of DMSO in assay [5] is 97.3% (inactive). The molecule further displayed a double positive events in [6] of 63.6%. Besides, in [6], the vesicle binding response is 288% (inactive). Also, the inhibition in [7] was -3.57% (inactive); in [10], -3.3% (inactive); in assay [14] it was 16% (inactive). For the same molecule, the aptamer binding inhibition in assay [9] is -4% (inactive). In addition, the response is -4.41% (inactive) in assay [16] and 0.49% (inactive) in assay [11]. In addition, the binding (% of control) in assay [12] is 102% (inactive). For the same molecule, the efflux inhibition (fraction of control) in assay [13] was 0.08 (inactive). In addition, the differentiation response in [15] is 62.8% (active).
Take `Oc1c(Cl)cc(Cl)c(Cl)c1Cc1c(O)c(Cl)cc(Cl)c1Cl`: in [1], the percent of DMSO control GFP is 107% (inactive). Moreover, the results for the GFP response vs DMSO in assay [2] and in assay [4] were 113% (inactive) and 96.8% (inactive), respectively. Moreover, the percent response of DMSO control in assay [3] was 108% (inactive). Also, the GFP response, % of DMSO in assay [5] was 93.1% (inactive). This molecule also came in with a double positive events in assay [6] of 51.2%. Moreover, in assay [6], the vesicle binding response was 24.1% (active). For the same molecule, the values for the inhibition in assay [7] and in assay [14] were 7.43% (inactive) and 8% (inactive), respectively. In addition, the superoxide response (% of plate) in assay [8] is 79.3% (inactive). The aptamer binding inhibition in [9] is -1% (inactive). For the same molecule, the response in assay [11] was 0.14% (inactive). In addition, the binding (% of control) in assay [12] was 105% (inactive). In addition, the efflux inhibition (fraction of control) in [13] was 0.19 (inactive). The differentiation response in assay [15] was 0.82% (inactive).
Take `Cc1ccc(CSCC(=O)NCCCN2CCOCC2)cc1`: the percent of DMSO control GFP in [1] is 100% (inactive). The GFP response vs DMSO in [2] was 96.2% (inactive); in [4], 92.7% (inactive). For the same molecule, the percent response of DMSO control in [3] is 95.4% (inactive). For the same molecule, in assay [5], the GFP response, % of DMSO is 96.4% (inactive). The double positive events in assay [6] was found to be 67.8%. Also, the vesicle binding response in assay [6] was 243% (inactive). Besides, the inhibition in assay [7] was -4.6% (inactive); in assay [10], -6.22% (inactive); in assay [14], -6% (inactive). In addition, the aptamer binding inhibition in assay [9] was -4% (inactive). For the same molecule, the response in assay [16] is -1.57% (inactive); in assay [11], 1.78% (inactive). The binding (% of control) in assay [12] is 104% (inactive). In addition, the efflux inhibition (fraction of control) in assay [13] is 0.33 (inactive). Further, the differentiation response in assay [15] is 3.18% (inactive).
